Results published in PubChem BioAssay (NCI).
This is part of a sample that, as a whole, favours compounds with a hit. Of some 79,000 tested, about 15% had one in any assay. The source made the active and inactive calls. Cut-off read from the data, not from the text of the source: active = growth inhibition above about 70%; inactive = the rest. Where a SMILES comes first, the peptide text is derived from it. [ ]: non-standard residue; d: D form. The star is where a group is joined. ξ: configuration not given here. ξF = NC(Cc1ccccc1)C(=O)O; Cbz = O=C(OCc1ccccc1)*; Aib = CC(C)(N)C(=O)O

Legend:
[1] = NCI Yeast Anticancer Drug Screen. Data for the rad50 strain (AID 155);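 note: 0% = growth of vehicle-only cultures of the same strain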; settings: S. cerevisiae rad50 strain growth inhibition; at 50.0 µM; hits give high values
Outline: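 A DNA repair-deficient yeast mutant serves as the test organism; compound-induced growth inhibition is calculated against vehicle-treated cells.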

[2] = NCI Yeast Anticancer Drug Screen. Data for the mec2-1 strain (AID 157); settings: S. cerevisiae mec2-1 strain, at 50.0 µM, hits give high values
Outline: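 Yeast mec2-1 mutant treated with compound. Readout: growth inhibition vs vehicle controls.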

[3] = NCI Yeast Anticancer Drug Screen. Data for the sgs1 mgt1 strain (AID 161);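 note: 0% = growth of cultures given vehicle only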; settings: S. cerevisiae sgs1 mgt1 strain, at 50.0 µM, hits give high values
Outline: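 Read-out: growth inhibition vs vehicle controls. Cells: mutant yeast strain deficient in DNA damage repair.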

[4] = NCI Yeast Anticancer Drug Screen. Data for the cln2 rad14 strain (AID 165);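 note: 0% = growth equal to vehicle treated cultures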; settings: S. cerevisiae cln2 rad14 strain, at 50.0 µM, hits give high values
Outline: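 cln2 rad14 yeast strain; compound exposure; growth inhibition read vs vehicle controls.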

[5] = NCI Yeast Anticancer Drug Screen. Data for the bub3 strain (AID 167); settings: S. cerevisiae bub3 mutant strain, at 50.0 µM, hits give high values
Outline: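 Inhibition values come from growth of compound-treated mutant yeast normalised to vehicle-treated controls.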

[6] = NCI Yeast Anticancer Drug Screen. Data for the mlh1 rad18 strain (AID 175); settings: S. cerevisiae mlh1 rad18 strain growth inhibition; at 50.0 µM; hits give high values
Outline: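 Yeast w/ defined DNA-repair lesions; compound exposure; growth vs vehicle controls → % inhibition.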

Measured: growth inhibition

CN(C=O)c1ccc2c(c1)C(=O)c1ccccc1-2
inactive: [1] 11.7% | [2] 2.1% | [3] 0.1% | [4] 4.2% | [5] -0.3% | [6] 9.55%

Cc1ccccc1/C1=C/CCCCCC1
inactive: [1] -8.1% | [2] 11.3% | [3] -10.4% | [4] -21.6% | [5] 19.5% | [6] -5.05%

CCOC(=O)c1nc2ccc(C(F)(F)F)cc2nc1Nc1ccc(Cl)c(Cl)c1
inactive: [1] -22.1% | [2] 4.1% | [3] -13.9% | [4] -19% | [5] -1.35% | [6] 6.15%

O=C(O)c1ccc[n+](Cc2ccccc2)c1
inactive: [1] 4.9% | [2] 12.6% | [3] -5.15% | [4] -8.2% | [5] -5.95% | [6] 2.15%

CCCCCCCCCCCCCBr
inactive: [1] 29.8% | [2] -0.95% | [3] 13.2% | [4] 19.9% | [5] 18.1% | [6] 15.8%

C=C(Cl)COc1ccc(OCC(=C)Cl)cc1
inactive: [1] 19.3% | [2] -17.1% | [3] 31.8% | [4] 22.6% | [5] 42% | [6] 1.15%

Cn1nnn2c(-c3ccccc3)nnc12
inactive: [1] 15.4% | [2] -2.45% | [3] -5.45% | [4] -10.8% | [5] 0.8% | [6] -5.3%

CC12CCC(c3cn[nH]c31)C2(C)C (centres undefined)
inactive: [1] 16.1% | [2] 20.8% | [3] 19.9% | [4] -6.6% | [5] -0.35% | [6] 0.7%

CC(C)(NC(=O)OCc1ccccc1)C(=O)NC(Cc1ccccc1)C(=O)O (centres undefined) (Cbz-[Aib]-[ξF]-OH)
inactive: [1] -26.6% | [2] -61% | [3] -5.7% | [4] 19.8% | [5] 11.2% | [6] -11.3%

CC1(C)C=CC(=NO)C=C1
inactive: [1] -4.65% | [2] 2.65% | [3] -5.95% | [4] 6.45% | [5] 8.4% | [6] 6.7%

c1ccc(-n2nc3ccc4nonc4c3n2)cc1
inactive: [1] -17.9% | [2] -20.8% | [3] -10.5% | [4] 7.4% | [5] -0.05% | [6] -1.55%

O=S(=O)(O)c1cc2cc(S(=O)(=O)O)c(O)cc2cc1O
inactive: [1] -20.6% | [2] -7.55% | [3] -1.35% | [4] 3.55% | [5] -0.25% | [6] -7.9%

Nc1ccccc1SC1CC(=O)N(c2ccc(Br)cc2)C1=O (centres undefined)
inactive: [1] 13.2% | [2] 3.4% | [3] 2.75% | [4] 10.8% | [5] 26.6% | [6] 12.3%

CC(=O)CC(=O)C1CCC(C(=O)CC(C)=O)CC1 (centres undefined)
inactive: [1] -3.7% | [2] 6.2% | [3] 0.65% | [4] -28.1% | [5] -0.7% | [6] -13.2%

Cc1ccccc1-n1c(C)nc2cc(NCC(=O)c3ccccc3)ccc2c1=O
inactive: [1] 32.9% | [2] -9.8% | [3] -2.3% | [4] -0.5% | [5] -1.6% | [6] 4%

NC1=C(O)C(=O)C(c2cccc(O)c2)O1 (centres undefined)
inactive: [1] -8.1% | [2] -10.1% | [3] 7.9% | [4] -5.05% | [5] 3.2% | [6] 8.45%

CN1C2CCC1CC(OC(c1ccccc1)c1ccccc1)C2 (centres undefined)
inactive: [1] 11.1% | [2] 4.05% | [3] -15.4% | [4] 0.25% | [5] 2.7% | [6] 5.1%

CC#CCN(C(C)C)C(C)C
inactive: [1] 15.4% | [2] 8.3% | [3] -11.4% | [4] -34.5% | [5] -21.5% | [6] -27.1%

Fc1ccc(-c2nnc(-c3ccccc3)o2)cc1
inactive: [1] 21.4% | [2] 19.1% | [3] 25.2% | [4] 7.2% | [5] 31.4% | [6] 8.15%

Cc1ccc(S(=O)[O-])cc1.Cc1ccc(S(=O)[O-])cc1.[Zn+2]
inactive: [1] 26.9% | [2] 1.05% | [3] 16% | [4] 14.8% | [5] -1.95% | [6] 0.4%

CSc1nc(C)c(CCOC(C)=O)c(Cl)n1
inactive: [1] -18.1% | [2] -19.4% | [3] -16.2% | [4] -0.25% | [5] 17.1% | [6] 4.25%

Nc1c2ccccc2nc2c(C(=O)Nc3ccc(S(N)(=O)=O)cc3)cccc12
inactive: [1] 16.4% | [2] -8.9% | [3] -1.45% | [4] 19% | [5] -2.45% | [6] 1.05%

NC(=O)CSCC(N)C(=O)O (centres undefined)
inactive: [1] -9.75% | [2] -26.4% | [3] -13.1% | [4] -21.9% | [5] -28.5% | [6] -20%

O=[N+]([O-])c1ccc(N/N=C/C(Br)(Br)Br)c([N+](=O)[O-])c1
inactive: [1] -5.85% | [2] -0.65% | [3] -21.2% | [4] -11.9% | [5] -14.4% | [6] -27.9%

CCOC(=O)C1=CN(C)C=C(Br)C1C#N (centres undefined)
inactive: [1] -2.2% | [2] 10.1% | [3] 4.55% | [4] 6.45% | [5] 8.1% | [6] -4.75%

O=c1[nH]cc(CCOCc2ccccc2)c(=O)[nH]1
inactive: [1] -4.3% | [2] -8.15% | [3] 0.3% | [4] 34.2% | [5] -10.4% | [6] -17%

CON(C)c1nc(N(C)OC)nc(N(C)OC)n1
inactive: [1] -8.05% | [2] -48.2% | [3] -28.8% | [4] 7.85% | [5] -22.9% | [6] -12.5%

Cn1c2c(c(=O)c3c4[nH]c5c(c(=O)c4ccc31)CCCC5)CCCC2
inactive: [1] -10.2% | [2] 3.7% | [3] -15.1% | [4] -5.65% | [5] -4.95% | [6] 3.6%

O=C(/C=C/c1ccccc1)N(Cc1ccccc1)c1ccccc1
active: [1] 94.3% | [2] 96.7% | [3] 96.7% | [4] 93.5% | [5] 95.2% | [6] 95.6%

O=C1c2ccccc2C(=O)N1Cc1ccccc1
inactive: [1] 3.55% | [2] -16.9% | [3] 6.6% | [4] 27.4% | [5] 0.45% | [6] 6.7%

CCOC(=O)c1[nH]c(CC(=O)O)c(C(=O)OCC)c1C
inactive: [1] -6.8% | [2] 3% | [3] 9% | [4] -44.9% | [5] 3.9% | [6] 5.1%

CC(=O)NC(CCC(=O)C=[N+]=N)C(=O)O (centres undefined)
inactive: [1] 18.4% | [2] -14.7% | [3] 33.5% | [4] 14.1% | [5] 23.8% | [6] 12.6%

Nc1ccc2nc3c4ccccc4c(O)n3nc2c1
inactive: [1] -18.5% | [2] -9.15% | [3] -18.6% | [4] -47.9% | [5] -6.2% | [6] 14.6%

CC(Oc1ccc2c(-c3ccc(Cl)cc3)cc(=O)oc2c1)C(=O)O (centres undefined)
inactive: [1] -15.9% | [2] -4.15% | [3] 13.6% | [4] 19.1% | [5] -7.15% | [6] 32.9%

COc1ccc(/C=C/[n+]2ccccc2)cc1OC
inactive: [1] -1.45% | [2] 4.85% | [3] 4.05% | [4] -14.2% | [5] 10.7% | [6] -3.85%

C/C(=C1\SC(=S)N(C2OC(CO)C(O)C(O)C2O)C1=O)c1ccco1 (centres undefined)
inactive: [1] -14% | [2] -9.3% | [3] -33.2% | [4] -0.85% | [5] -3.3% | [6] -32.9%

O=C1CCC2=C3C4CCCC5OC6CC(=O)CCC6=C(C6CCCC(OC2C1)C36)C54 (centres undefined)
inactive: [1] 5.5% | [2] -2.15% | [3] 6.55% | [4] 11.2% | [5] 25.6% | [6] 17.4%

Cc1cccc(C)c1OC(=O)/C=C/c1ccccc1
inactive: [1] 31.3% | [2] -10.5% | [3] 33% | [4] -11.2% | [5] -11.8% | [6] 1.05%

CC(=O)Oc1ccc2c(OC(C)=O)c(C)cc(OC(C)=O)c2c1
inactive: [1] 26.3% | [2] 5.6% | [3] 20.9% | [4] 3.8% | [5] 19.1% | [6] 24.4%
